From ChEMBL document CHEMBL5308504, “Tm Shift (DSF) assay results for EUbOPEN Chemogenomics Library” (2023)

molecular target: Glycogen synthase kinase-3 beta (Homo sapiens) (UniProt P49841); conditions: Compound concentration 20.0 uM, Protein concentration 2.0 uM, Result type QC Liability
Sequence (P49841 whole entry, looked up): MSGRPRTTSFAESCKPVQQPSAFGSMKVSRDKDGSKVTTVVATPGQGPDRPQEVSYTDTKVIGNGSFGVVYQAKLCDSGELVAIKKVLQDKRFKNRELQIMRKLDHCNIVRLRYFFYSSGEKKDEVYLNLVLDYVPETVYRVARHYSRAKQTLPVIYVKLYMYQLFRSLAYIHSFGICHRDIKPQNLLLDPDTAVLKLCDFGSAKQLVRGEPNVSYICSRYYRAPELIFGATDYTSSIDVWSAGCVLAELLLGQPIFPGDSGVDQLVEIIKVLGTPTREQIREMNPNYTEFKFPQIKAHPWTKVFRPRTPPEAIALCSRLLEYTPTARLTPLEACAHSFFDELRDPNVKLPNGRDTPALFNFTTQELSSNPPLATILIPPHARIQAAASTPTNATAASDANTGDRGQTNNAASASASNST

Structure (SMILES)	ΔTm [°C]
O=C1CN(c2ccccc2F)C(NCCN2CCOCC2)=C1c1nc2cc(Br)ccc2c(=O)[nH]1	0.31
CCN(CC)C/C=C/C(=O)Nc1cc2c(Nc3ccc(F)c(Cl)c3)ncnc2cc1OCC1CC1	-0.95
Cn1cc(Nc2nccc(N3CC4CCC(C3)N4C(=O)[C@@H]3CC3(F)F)n2)cn1	0.6
O=C(Cc1ccccc1[N+](=O)[O-])Nc1ccc(-c2ccc(C(O)(C(F)(F)F)C(F)(F)F)cc2F)cc1	-0.71
N=C(N)NCCC[C@H](NC(=O)CC1(CC(=O)N2CCN(C(c3ccccc3)c3ccccc3)CC2)CCCC1)C(=O)NCc1ccccc1	-1.84
COC(=O)c1sccc1S(=O)(=O)Nc1ccc(Nc2ccccc2)cc1OC	-0.37
O=C(O)CCC/C=C\C[C@@H]1[C@@H](/C=C/[C@@H](O)COc2cccc(C(F)(F)F)c2)[C@H](O)C[C@@H]1O	0.65
CC(C)(O)CNC(=O)N1C(=O)N(c2cccc(C(F)(F)F)c2)C2=C(C(=O)CC2)[C@@H]1c1ccc(C#N)cc1	-0.62
O=C(Nc1snnc1C(=O)Nc1ccc(N2CCCC2)cc1)c1cncc(C(F)(F)F)c1	-1.38
CCc1c(-c2ccc3[nH]ncc3c2)cnc(N)c1-c1ccc(O)cc1	1.03
COc1cc(-c2cc3ncccc3c(O[C@@H](C)[C@H]3CNC(=O)C3)n2)cc(OC)c1OC	-0.57
Cc1cccc(-c2nn3c(c2-c2ccnc4ccc(C(N)=O)cc24)CCC3)n1	3.04
Cc1[nH]nc(C(F)(F)F)c1Cc1sc2c(c1C(=O)N1C[C@](C)(O)CO1)c(=O)n(C)c(=O)n2C(C)C	0.32
O=C(NCCN1CCOCC1)c1ccc2nn(CCOc3ccc(Cl)cc3)cc2c1	-0.24
COc1c(NC(=O)c2cc3cccc(Oc4ccnc(C(=O)N5CCN(C)CC5)c4)c3n2C)cc(C(C)(C)C)cc1NS(C)(=O)=O	-0.6
CC(C)N(C(=O)C1CCOCC1)c1cc(F)c(Oc2ncc(Cn3nccn3)cc2C(F)(F)F)cc1C(=O)O	-0.83
Cc1cc(NC(=O)c2cccc(NC(=O)/C=C/CN(C)C)c2)ccc1Nc1nccc(-c2cccnc2)n1	6.68
CN1CC(=O)N(C)c2cnc(Nc3ccc(NC(=O)Nc4cccc(C(=O)O)c4)cc3)nc21	1.43
N[C@@H]1CCCN(c2c(/C=C3\SC(=O)NC3=O)cccc2-c2ccccc2)C1	3.72
CCCCCCCC/C=C\CCCCCCCC(=O)NCCO	-2.08

Structure (SMILES)	ΔTm [°C]
CNC(=O)c1cccc(-c2ccc3c(N4CCOC[C@@H]4C)nc(N4CCOC[C@@H]4C)nc3n2)c1	0.51
Cc1cc(C2CCCNC2)ccc1Nc1ncc(Br)c(NCc2cccc3c2C(C)(C)C(=O)N3)n1 (centres undefined)	1.91
CCC(=O)N[C@H]1CC[C@@H](C(=O)N(C)c2ccc(-c3nc4ccccc4o3)cc2)C1	-0.48
Cc1nn(-c2nc3ccc(Cl)c(Cl)c3[nH]2)c(O)c1C1OC(=O)c2ccccc21 (centres undefined)	0.53
CC(C)(C)NC(=O)c1cncn1C1CCN(c2ccc(-c3nnc(C(F)(F)F)o3)cn2)CC1	-0.09
CN[C@@H](C)C(=O)N[C@H](C(=O)N1CCC[C@H]1C(=O)N[C@@H]1CCCc2ccccc21)C1CCCCC1	-0.99
CC1(C)C[C@@H]1C(=O)N/C(=C\CCCCSC[C@H](N)C(=O)O)C(=O)O	0.21
CNc1nc(-c2ccc3c(N)n[nH]c3c2)cc(N2C[C@@H](C(=O)NC3CCCCC3)CC[C@H]2C)n1	0.25
CCNC1=N[C@@H]2[C@@H](O)[C@H](O)[C@@H](CO)O[C@@H]2S1	-0.6
CCOc1ccc(S(=O)(=O)Nc2ccc(Cl)cc2C#Cc2cnc(C(=O)O)cc2OC)c2ncccc12	-1.14
CN(C)[C@H]1CC[C@H](Nc2ncc3ncnc(Nc4ccc(F)c(Cl)c4)c3n2)CC1	1.75
COc1ncc(-c2cc(-c3ncc(CN4C[C@@H](C)O[C@@H](C)C4)o3)c3cn[nH]c3c2)cc1NS(C)(=O)=O	-0.36
COc1ccccc1Nc1nc(-c2nn(Cc3c(F)cc(OCCCO)cc3F)c3ccccc23)ncc1OC	-0.64
CCOC(=O)N1CCC(CN(Cc2ccc(Cl)cc2)Cc2ccc([N+](=O)[O-])s2)C1 (centres undefined)	-0.64
COc1ccc(CSc2nnc(-c3ccc4ncsc4c3)o2)cc1C(F)(F)F	-9.01
O=C(Nc1ccc(C(O)(C(F)(F)F)C(F)(F)F)cc1)c1ccc(C(F)(F)F)cc1	-0.34
COc1cc(-c2cncc(-c3ccc(N4CCN(C(C)C)CC4)cc3)c2C)cc(F)c1C(=O)N1CCCC1	-0.59
CN1CCN(C(=O)c2ccc3cc2OCCOCCNc2ccn4ncc-3c4n2)CC1	0
CC(C)Nc1ncnc2cc(OCc3cccc([S@@](C)(=N)=O)c3)c(Br)cc12	-0.51
